Measurements reported in publication PMC5540273 (PLoS ONE, 2017).
pKd: −log10 of the molar value.

test system: T1, MLCK
T1 construct: gene MYLK3
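Note: kd values determined as follow-up on hits from a single-replicate KINOMEscan panel screen.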

SMILES | pKd
O=C(Nc1n[nH]c2nc(-c3cccs3)c(Br)cc12)C1CC1 [SB-735297] | 6.74
CS(=O)(=O)CCNCc1nc(-c2ccc3ncnc(Nc4ccc(OCc5ccccc5)c(Cl)c4)c3c2)cs1.Cl [GW582764] | < 5.00
O=C(Nc1n[nH]c2nc(-c3cccs3)c(Br)cc12)C1CCCC1 [SB-743341] | 6.54

test system: MYLK2

SMILES | pKd
O=C(Nc1n[nH]c2nc(-c3cccs3)c(Br)cc12)C1CC1 [SB-735297] | 8.08
O=C(Nc1n[nH]c2nc(-c3ccco3)c(Br)cc12)C1CCN(Cc2ccccc2)C1.O=C(O)[C@H](O)[C@@H](O)C(=O)O (centres unmarked) [SB-742034] | 6.34
O=C(Nc1n[nH]c2cc(-c3ccsc3)ccc12)C1CC1 [SB-732932] | 7.39
Nc1cccc(-c2ccc3c(N)n[nH]c3c2)n1 [GSK2192730] | 6.74
O=C(Nc1n[nH]c2nc(-c3cccs3)c(Br)cc12)C1CCCC1 [SB-743341] | 7.59
